Source: PubChem
MITF inh – human MITF inhibition, primary screen; O75030; AlphaScreen MITF homodimerization, bead proximity signal; inhibition, % at 2.6 µM; actives 0.91% (n = 650,000); in the data active = inhibition above about 50%;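 note: 0% = vehicle wells with protein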
Target sequence (O75030 whole entry, looked up): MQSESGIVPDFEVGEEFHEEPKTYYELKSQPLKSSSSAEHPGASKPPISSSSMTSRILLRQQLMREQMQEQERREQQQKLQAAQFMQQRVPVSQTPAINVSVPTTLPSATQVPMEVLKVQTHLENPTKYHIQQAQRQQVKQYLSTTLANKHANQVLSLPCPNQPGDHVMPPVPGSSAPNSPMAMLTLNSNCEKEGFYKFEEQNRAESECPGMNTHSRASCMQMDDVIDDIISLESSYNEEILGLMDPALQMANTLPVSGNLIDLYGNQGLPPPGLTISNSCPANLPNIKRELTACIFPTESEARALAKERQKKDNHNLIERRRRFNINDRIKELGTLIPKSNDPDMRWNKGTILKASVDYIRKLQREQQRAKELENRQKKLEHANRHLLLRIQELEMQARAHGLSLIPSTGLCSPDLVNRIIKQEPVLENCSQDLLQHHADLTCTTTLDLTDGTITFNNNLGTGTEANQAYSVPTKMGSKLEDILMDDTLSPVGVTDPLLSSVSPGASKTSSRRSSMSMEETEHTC
GPR151 ag – human GPR151 activation; Q8TDV0; PathHunter beta-arrestin GPR151 cells, luminescence; activation, % at 11.2 µM; actives 1% (n = 650,000); AID 1508602; in the data active = activation above about 4.9%;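 note: 0% = median of compound wells and 100% = cells with positive control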
TEAD-YAP inh – TEAD-YAP interaction inhibition | actives 1.4% (n = 640,000) | AID 1259422 | HEK-TIYL cells, TEAD-Gal4/YAP UAS-luciferase luminescence | inhibition, % at 9.12 µM; in the data active = inhibition above about 32%;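 note: 0% = median of test compound wells and 100% = reference inhibitor wells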
FBW7 activator – human FBW7 E3 ligase activation, primary screen | Q969H0 | AlphaScreen FBW7–phospho-cyclin E peptide binding, activator screen | normalized activity (activation), % at 26.1 µM | actives 0.13% (n = 650,000) | AID 1259310; in the data active = normalized activity above about 1.9%;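 note: purified mutant Fbw7 with reduced substrate affinity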
Starred values were filed as active, the others as inactive. A selection: hits, their analogues and other compounds. The true share with any hit is near 3.5%.

SMILES | MITF inh | GPR151 ag | TEAD-YAP inh | FBW7 activator
c1cncc(CNc2nc(Nc3ccc(-n4ccnc4)cc3)nc3c2ncn3-c2ccsc2)c1 | 6 | 0 | 55* | 0
COc1ccc(-c2nnc(SCC(=O)NCc3cccs3)nc2-c2ccc(OC)c(OC)c2)cc1OC | 3 | 3 | 56* | 0
COc1cc(C(=O)N2CCCc3ccccc32)cc(OC)c1OC | 10 | 1 | -1 | 0
O=C(NC1CCN(C(=O)Nc2cccc(Cl)c2)CC1)C1CCCCC1 | -10 | -1 | -6 | 0
COc1ccc(N=c2oc3ccccc3cc2-c2nc3ccccc3[nH]2)cc1 | 10 | -10 | 38* | 0
Fc1ccc2c(c1)nc(NCc1ccccc1)c1nccn12 | 13 | -3 | -9 | 0
COC(=O)CSc1nc2c(c(=O)[nH]1)C(C1CCCC1)Cc1ccccc1-2 (stereo not given) | 14 | -1 | 18 | 0
O=C(O)c1ccccc1C(=O)Nc1ccc(Oc2cccc3ccccc23)cc1 | 10 | 2 | 82* | 0
O=C(Nc1noc2ccccc12)c1c(F)cccc1F | -6 | -12 | 57* | 0
O=C(CNC1CCCCCC1)Nc1ccc(C(=O)N2CCCCC2)cc1 | 44 | -1 | 11 | 0
Cn1c(C2COc3ccccc3O2)nc2ccc(-c3ncnc4[nH]ccc34)cc21 (stereo not given) | 7 | 1 | 4 | 2.8*
c1ccc(C2=NNC(=NC3CC3)SC2)cc1 | -7 | -10 | 80* | 0
Cc1ccc(C(=O)N/N=C/c2ccc([N+](=O)[O-])o2)cc1 | -1 | 1 | 40* | 0
O=C(CCc1ccccc1)NC(=S)Nc1cccc(S(=O)(=O)N2CCCC2)c1 | -7 | 1 | 47* | 0
Oc1c(C(Nc2nccs2)c2ccccc2)ccc2cccnc12 (stereo not given) | 24 | 0 | 70* | -1
C=CCn1c(C)cc(C2=NNC(=Nc3ccccc3OC)SC2)c1C | -12 | 1 | 72* | 0
CCCOc1ccc(CSc2n[nH]c(C)n2)cc1 | -5 | -3 | 82* | 0
CC(C)Cc1ccc(-c2cc(C(=O)N/N=C/c3ccncc3)[nH]n2)cc1 | 6 | 0 | 45* | 0
CCOC(=O)NC(Nc1nnc(C(F)(F)F)s1)(C(F)(F)F)C(F)(F)F | -8 | 0 | 5 | 0
COc1ccc(C(NC(=O)C2CCN(C(=O)Nc3ccccc3)CC2)c2ccccn2)cc1 (stereo not given) | 10 | 0 | 4 | 0
CN1CCN(S(=O)(=O)c2ccc3[nH]cc(C(=O)NC4CCCCCC4)c(=O)c3c2)CC1 | 34 | -1 | -12 | 0
CCn1c(=NC(=O)C2CC2)sc2c(C)ccc(OC)c21 | 6 | 1 | 9 | 0
CCC1(O)CC2CN(CCc3c([nH]c4ccccc34)[C@@](C(=O)OC)(c3cc4c(cc3OC)N(C=O)C3[C@]45CCN4CC=C[C@@](CC)([C@@H](OC(C)=O)[C@]3(O)C(=O)OC)[C@H]45)C2)C1 (stereo not given in full) | 26 | -1 | 69* | 0
C=CCNc1ncnc2scc(-c3ccccc3)c12 | 2 | 1 | 38* | 0
COc1ccc(OC)c(NS(=O)(=O)c2ccc(-c3ccccc3)cc2)c1 | 10 | 0 | 35* | 0
SMILES | MITF inh | GPR151 ag | TEAD-YAP inh | FBW7 activator
COc1ccc(S(=O)(=O)Nc2cc(OC)ccc2OC)cc1 | -10 | 3 | 61* | 0
COC(=O)c1sc(NC(=O)c2sc3ccccc3c2Cl)nc1C | 28 | 2 | -59 | 0
O=C(N/N=C/c1ccc([N+](=O)[O-])cc1)c1n[nH]c2c1CCC2 | -17 | -1 | 54* | 0
COc1ccccc1-n1c(SCC(=O)Nc2nc(C)cs2)nnc1-c1cccnc1 | 11 | -1 | 53* | 0
O=C(NCCOc1ccccc1)c1ccc2nc(N3CCOCC3)sc2c1 | 7 | 5.8* | 11 | 0
Cc1ccc(N=Cc2cccc(O)c2O)cc1F | -1 | -1 | 5 | 0
COP(=O)(OC)C(Nc1ccc([N+](=O)[O-])cc1)c1c[nH]c2ccccc12 (stereo not given) | 7 | 0 | 4 | 0
Cn1cc(-c2ccnc(NC(=O)Cc3ccc(F)cc3)c2)cn1 | -18 | 1 | 48* | 0
O=C(c1ccc(N2CCCCCC2)c([N+](=O)[O-])c1)N1CCCCC1 | 11 | 0 | -10 | 0
c1csc(CNc2ncnc3nc[nH]c23)c1 | 0 | 2 | 5 | 0
Cc1cnc(NCCN2CCOCC2)nc1NCc1cccc(C(F)(F)F)c1 | -6 | 1 | 32* | 0
Cc1ccc(-c2nc3ncccc3o2)cc1NC(=S)NC(=O)c1ccccc1F | -9 | -1 | -12 | 0
Cc1cc(C)c(C2C(C#N)=C(N)Oc3n[nH]c(C)c32)cc1COc1ccc(F)cc1 (stereo not given) | 6 | 0 | 0 | 0
N#Cc1cc2cc3c(cc2nc1SCC(=O)Nc1ccccc1F)OCCO3 | 2 | 1 | 54* | 0
CCOc1ccccc1C(=O)NCCCc1ccccc1 | -16 | 0 | -14 | 0
COC(=O)C1=C(C)NC2=C(C(=O)CC(C)(C)C2)C1c1cccc(Cl)c1Cl (stereo not given) | 0 | 1 | 2 | 2.0*
COc1ccccc1C(=O)Nc1cccc(N2CCC(NCCSC)CC2)c1 | 12 | -1 | 47* | 0
COCC(C)NC(=O)NC1(C(F)(F)F)Oc2ccccc2O1 (stereo not given) | -1 | 2 | 7 | 0
COc1ccc2c(c1)O/C(=C\c1ccc(OS(C)(=O)=O)c(OC)c1)C2=O | -2 | 0 | 1 | 0
O=[N+]([O-])c1cc2c(c(CO/N=C/c3ccccc3Cl)c1)OCOC2 | -2 | 0 | -19 | 0
COc1cccc(/C=N/NC(=O)c2ccn(C)n2)c1O | 9 | -1 | -30 | 0
Cn1c(=O)cc(N2CCN(c3cccc(Cl)c3)CC2)[nH]c1=O | -5 | -1 | 38* | 0
O=C1CCCc2c1sc1nc3n(c(=O)c21)CCCCC3 | -2 | -1 | -44 | 0
CCN1CCN(C(c2ccc(SC)cc2)c2c(O)cc(C)n(CC)c2=O)CC1 (stereo not given) | 0 | 2 | 7 | 0
CN(C)c1cccc2c1C(=O)c1ccccc1C2=O | 55* | 2 | 2 | -1
COC(=O)c1ccsc1NC(=O)c1ccc(C)c(C)c1 | 8 | -1 | -7 | 0
CC(=O)C1=C(O)C(=O)N(CC2CCCO2)C1c1ccc(C)cc1 (stereo not given) | 11 | 3 | 2 | 0
CC(=O)N1CCC(N(C(=O)Nc2cccc(Cl)c2C)C(C)C)CC1 | 4 | 0 | -1 | 0
COc1ccc(CNc2ccc(C(=O)Nc3cccc(OC)c3)cc2[N+](=O)[O-])cc1 | 5 | -1 | 52* | 0
COc1ccc(C(=O)Nn2c(SCC(=O)c3ccc(F)cc3)nc3ccccc3c2=O)cc1 | 11 | 0 | 46* | 0
